# Source: ChEMBL document CHEMBL3433997, “St. Jude Leishmania screening dataset” (2016)
# Key:
# Format in all cases: functional
# [1] = target: Solute carrier family 2, facilitated glucose transporter member 1 (Homo sapiens) (UniProt P11166); assay: ST_JUDE_LEISH: Cytotoxicity at 2uM final concentration against transgenic Leishmania Mexicana promastigotes LmGLUT1 that are glucose transport deficient and complemented with the human glucose transporter GLUT1. Activity is measured by DNA content using SYBR green in vitro
# Solute carrier family 2, facilitated glucose transporter member 1 (Homo sapiens), sequence (P11166 whole entry): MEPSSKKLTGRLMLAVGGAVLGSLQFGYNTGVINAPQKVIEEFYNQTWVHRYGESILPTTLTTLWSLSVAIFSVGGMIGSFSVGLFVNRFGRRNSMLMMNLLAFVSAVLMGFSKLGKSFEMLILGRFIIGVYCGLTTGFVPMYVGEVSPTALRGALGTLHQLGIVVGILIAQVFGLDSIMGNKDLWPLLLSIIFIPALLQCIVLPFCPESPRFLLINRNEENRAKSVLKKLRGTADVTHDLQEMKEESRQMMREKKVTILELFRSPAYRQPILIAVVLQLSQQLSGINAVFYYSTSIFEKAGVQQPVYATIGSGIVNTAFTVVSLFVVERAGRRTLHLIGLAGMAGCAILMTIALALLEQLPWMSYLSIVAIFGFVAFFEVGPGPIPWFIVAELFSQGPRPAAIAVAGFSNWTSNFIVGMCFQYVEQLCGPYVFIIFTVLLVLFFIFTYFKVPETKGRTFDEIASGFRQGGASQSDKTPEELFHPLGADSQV
# [2] = target: Hexose transporter 1 (Plasmodium falciparum) (UniProt O97467); assay: ST_JUDE_LEISH: Cytotoxicity at 2uM final concentration against transgenic Leishmania Mexicana promastigotes LmPfHT that are glucose transport deficient and complemented with the Plasmodium falciparum hexose transporter. Activity is measured by DNA content using SYBR green in vitro
# [3] = target: Glucose transporter (Leishmania mexicana) (UniProt O61059); assay: ST_JUDE_LEISH: Cytotoxicity at 2uM final concentration against transgenic Leishmania Mexicana promastigotes LmGT2 that are glucose transport deficient and complemented with the L. Mexicana glucose transporter 2. Activity is measured by DNA content using SYBR green in vitro
structure (smiles),measurement,setting,value
COc1ccc2nccc([C@@H](O)CN3CCC(NCc4nc5c(cc4F)SCC(=O)N5)C(F)C3)c2c1 (some centres undefined),inhibition,[1],5.83%
same,inhibition,[2],3.21%
same,inhibition,[3],4.51%
NOCCCOc1ccc(Cl)cc1,inhibition,[1],4.86%
same,inhibition,[2],3.73%
same,inhibition,[3],3.9%
O=C(Nc1ccc(Cl)cc1Cl)NC1CCN(CCCCCNC(=O)C2CC2c2ccc(Cl)c(Cl)c2)CC1 (centres undefined),inhibition,[1],10.1%
same,inhibition,[2],11.3%
same,inhibition,[3],9.23%
FC(F)(F)c1cccc(Nc2nc(-n3ccnc3)nc(-n3ccnc3)n2)c1,inhibition,[1],1.93%
same,inhibition,[2],0.62%
same,inhibition,[3],1.05%
Fc1ccc(CNc2nc(-c3ccc(F)c(C(F)(F)F)c3)n(-c3cccc(C(F)(F)F)c3)n2)cc1,inhibition,[1],4.39%
same,inhibition,[2],5.8%
same,inhibition,[3],3.42%
Nc1nc(N)c2c(ccc3c2ccn3Cc2cccc3ccccc23)n1,inhibition,[1],97.3%
same,inhibition,[2],96%
same,inhibition,[3],88.4%
CCCCN(CCCC)CC(O)c1cc(-c2ccc(Cl)cc2)nc2c(Cl)cc(Cl)cc12 (centres undefined),inhibition,[1],6.76%
same,inhibition,[2],7.36%
same,inhibition,[3],4.19%
c1ccc(CNCc2ccc(-c3ccc(-c4nc5ccccc5[nH]4)cc3)cc2)cc1,inhibition,[1],20.4%
same,inhibition,[2],12.9%
same,inhibition,[3],10%
COc1cccc(N(CCCN2C(=O)c3cccc4cccc(c34)C2=O)C(=O)c2ccccc2C)c1,inhibition,[1],5.96%
same,inhibition,[2],7.4%
same,inhibition,[3],0.69%
FC(F)(F)c1ccc2c(NCCNc3ccnc4cc(C(F)(F)F)ccc34)ccnc2c1,inhibition,[1],2.33%
same,inhibition,[2],0.31%
same,inhibition,[3],0.92%
CCC(C)(C)n1c(C)cc2c3c(N)nc(N)nc3ccc21,inhibition,[1],71.7%
same,inhibition,[2],77.2%
same,inhibition,[3],63.6%
COc1cc2nc(N3CCN(C(=O)c4ccco4)CC3)nc(NCc3ccccc3)c2cc1OC,inhibition,[1],14.9%
same,inhibition,[2],15.2%
same,inhibition,[3],11.1%
CC(C)(Oc1c(C2CCN(CCCCNC(=O)c3ccc(-c4ccc(C#N)cc4)cc3)CC2)ccc2c1CCCC2)C(N)=O,inhibition,[1],0.07%
same,inhibition,[2],0.7%
same,inhibition,[3],-1.31%
